Test results reported in the supplement of paper PMC11417369.
Over roughly 25,000 sequences, “ln(normalized median fluorescence intensity)” has its median near 6.7; the highest 2% begin near 10. The entries come from a sample that favours the highest values as a whole.

Tested on: PfHDP1 homeodomain (GST-tagged)
Assay: gcPBM binding intensity (ln(normalized median fluorescence intensity)); higher = stronger DNA binding
Summary of the method: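 Using an Agilent 4 × 180k array, primer-extended double-stranded 36-bp intergenic genomic probes and negative controls were exposed for 1 h to GST-fused P. falciparum DNA-binding domains expressed in E. coli. Binding was carried out in 1× PBS with 1% milk, 0.2 mg/ml BSA, 0.5% salmon testes DNA and 0.03% Triton X-100, and protein was detected with Alexa488 anti-GST antibody and a 488 nm scan. Binding intensity is the highest Masliner-normalised natural-log median intensity across replicate spots of either probe orientation.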

Sequence	gcPBM binding intensity (ln)
CACATAAATAATTAAACACACATTGTTCTAGACAAT [CACACA_site2378]	6.51
AATATTTATGGGTGCACACAAACATACAGATATATA [CACACA_site5810]	10.3
TTTTGAAGTAATACATGTACTTAAATTACTAAAAAA [XGTACX_site1955]	6.04
GCAAGGTCCACACTGGTGCATTAAAAATAAAATATA [GTGCAC_site9956]	10.4
TTATTAAATAAAATCATGCACACAATATATATTTTA [CACACA_site2496]	8.65
TCCTATATCACAAATGTGCACAGAAAAAAAAAATAT	11
AATCAAAGTAATTTAACACACAATTTTAATACTGTT [CACACA_site7169]	6.23
AATAAAAAAATATATTGTACTAATAATTATATGTTT [XGTACX_site2246]	6.47
TATAATAATAATGATAGTACGTATGAGTTCAAGAAA [XGTACX_site4918]	6.34
TTAACAAATAAATGCACACATATATATAAATAATAT [CACACA_site28]	9.43
TATATATATGAGTATACACACCTGATAAAGGTATAT [CACACA_site5462]	6.87
ATTTTTTTTTTTATGTGTACATATATTTTTTTAATT [XGTACX_site7921]	7.04
AATAATATTAACACACGTACAAAAGCAAACAACCAA [XGTACX_site7410]	7.16
CTCTTGTCATTTTGCACACACACATGGATAGGTTAT [CACACA_site5655]	10.8
GTATATAATATTAGTGCACACACAAAAATGTACTAA [CACACA_site8112]	10.3
CGTAAATTTTTTAAAAGTACAAAAAGATACGAGAAA [XGTACX_site8722]	6.46
TGTGCATAAATTTATGCACACATAAAAAAAAAAAAA [CACACA_site8954]	11
ATGTGCAAATATTAAAGTACTAAATTTTATTATTTT [XGTACX_site7306]	11.3
TATATATATATATATTGTACTTTATTTTATATATTC [XGTACX_site5697]	9.11
AAGTTTATTATATATAAATTATTATATATATATATA [CACACA_negctrl_site189]	9.02
TTAAACTTGTTTTGGATGCACTATATAATTCATTTT [GTGCAC_site9549]	7.2
CTATTTTTATATTATTGTACGTTGTTATTATATATA [XGTACX_site1469]	6.79
AAAAATAAAAAAATAAAAAATAAAAAAATAAAAAAT [CACACA_negctrl_site1425]	6.64

Sequence	gcPBM binding intensity (ln)
ATAAAAATTTATATATGTACTTAATTTTTAATTTTT [XGTACX_site7482]	5.98
CATATAGATTTGTTCACACACACACTAAAAAAAAAA [CACACA_site7212]	6.7
GTTGTTATATAAAATTGTACATAAAAAACAAAATAT [XGTACX_site5313]	6.8
ATATATTATGGGTGTGCACACAATATTTATATGTTC [CACACA_site2270]	10.9
CCCACAGACGGACACACACACACACCGACACATATA [CACACA_site4356]	7.01
TTTTTTTTGGTATAATGTACATTTTCACTTATGTAT [XGTACX_site3259]	6.97
TTAGGAAGCTCACAAAATAAAGTGAAAAGAAGAAAA [XGTACX_negctrl_site572]	6.45
ATATATTATATTATATGTACTTAAAAAAGTGCAAAG [XGTACX_site318]	9.16
TTGATGTATACAATGTAGATTATTTAATATTTCAAT [GTGCAC_negctrl_site203]	6.12
AATATAACTTTTTGCACACTTAATTTTTTTTTTTAA [CACACA_site3365]	10.6
TATATTATATATATATGTACATATGGCAAAACATTA [XGTACX_site7958]	7.12
GCATATGTTTATTGCACACACCAAAAAGAAAACATA [CACACA_site4384]	10.5
TTTGTTATTTTTTATTGTACTTTTTTTCTTTCATAA [XGTACX_site4302]	7.03
AAAAAAAAAAAAAAATGTACATATATATATTATAAA [XGTACX_site518]	6.33
TTTTTTTTTTTTTTTGCACACTATATTTAATATAAG [CACACA_site2444]	9.31
AAAAATATATATATATATATATATATATTATTTTTT [TGCATGCA_negctrl_site378]	7
TAAATATAAACACAAACACACACATATATATATATA [CACACA_site7978]	9.27
AATCCACTTTTTTATGTTATACAATATAAATTAAAT [XGTACX_negctrl_site446]	6.71
TATTAACAAAATTTTTAACACACAAAAAAAAAAAAA [CACACA_site8542]	6.18
CATTTTATTTTCTTTGTGCACAAAAATATTTTTTCT	10.8
TCGTATATGGATTTTGCACACAATTATAATTTAAAT [CACACA_site868]	10.8
CTAATCGTGCACAACTGTACATTTGTCAAGGGCAAT [XGTACX_site8662]	10.8
TTATGTTATATAAAAAGTACAAATTTTTTTTAATTA [XGTACX_site3435]	5.94

Sequence	gcPBM binding intensity (ln)
CCTATTTATATATACACACACATATATAAATAAATA [CACACA_site2991]	6.95
TTTAATTATTAAATGGTGCACTTGAAATATAAAAAT	10.1
AGTAGGCATATTGGTTGTACAAAAAAATTATGCACC [XGTACX_site8925]	10.6
CAAATATATATGTTCACACATATAATTATTGTGAAA [CACACA_site4190]	6.4
TATAATTTAAAATACACACACATATATATAATATAT [CACACA_site2000]	6.76
CAGTTGTTAATTTGTGTGCACCAAATATTATACATA	10.5
ACACATAAATGAATAAATAAATAAATATAAATATAA [CACACA_negctrl_site1784]	6.21
TATTATATTATACATACACACCCATATAATATGTTT [CACACA_site8191]	6.85
TTACATGCTAAAATTTGTACATATATGATAAATATT [XGTACX_site2648]	6.47
AATATAATATAATGCACACATAAACAAAAAAAAAAA [CACACA_site783]	10.5
TTTTTTTCAATATTTGCACACGATTATAATATTTAA [CACACA_site2237]	10.3
ACACAAAAAATAAAAATATATATATATTATATATAT [CACACA_negctrl_site1489]	7.32
AAAAAAAAAAGACATGCATACGCTAATTTTTAGTTG [TGCATGCA_site300]	5.98
TATTTAAATGGATGCACACATGCATTAAATAAAATA [CACACA_site3433]	8.59
TCTTCATAAAAATAAAGTACATTATATATATAAATA [XGTACX_site3775]	6.37
ATGTTCATTATATGCACACATATATATAAATGTAAT [CACACA_site2908]	10.2
TTTTTTTTTTTTTTGTGTACTAATATTATAAATTTT [XGTACX_site4405]	6.44
CAAAAAAATGTGAAGGCATGCAAATATGTAAAATAA [TGCATGCA_site921]	7.26
TTTTTGAGTGCACATACACACAGACATACATTTAAA [CACACA_site5813]	10.4
GTGCATATATGATATACACACAATATAATAGTATGT [CACACA_site2460]	7.18
TTAAGATATGTATATCGTACATGACATTAAAAATTT [XGTACX_site3352]	6.02
ACGCTAATTATGTGCACACAAATTAAAGGTCTACAA [CACACA_site147]	11.4
GTAATTTTTTTCTATACACACATATATATAATATAT [CACACA_site2655]	7.08

Sequence	gcPBM binding intensity (ln)
AATATTTTATTTTGGGTGCAAAAGAATATTATTTCA	9.49
CCACTAATTATGTGCACACAAATTAAAGGTCTACAA [CACACA_site4259]	11.4
ATATTTATACTATACACACCCAATTTAAAAAAAAAT [CACACA_site1163]	7.11
TCTTTCTAAAGATGTAGTACAAAATAAATATAATAT [XGTACX_site6564]	6.87
ATAACATGAACATATGTTACACAAACATACATACAT [XGTACX_negctrl_site365]	6.77
AAAAAATTAACGAGTGCACACATATTTAGATAAAAT [CACACA_site8958]	10.7
TTCTGCAGCAATGTTTTTTTTAAATATTTATATGGT [CACACA_negctrl_site1815]	6.51
TATATATAATATTATACACACATATCTGCATAATAT [CACACA_site4202]	7.05
TATATATTTATTAAATGTACATAACAAAAATGGTAT [XGTACX_site3577]	7.05
ACATAAATAAATTAATGTACATATATATTTGTATAT [XGTACX_site3160]	6.32
TTTTTTTAACGGTGTGCACACAATATACAGAAAAAA [CACACA_site1415]	11.1
AACATATAAAAATGTGCACACACACCCATATATATA [CACACA_site1525]	10.7
TTTTATATTTTATGCACACTTATAAGAAATATGTAC [CACACA_site3040]	10.6
ATTTGTATATACATATGTACACATGTAGGCTCATAA [XGTACX_site1709]	6.92
ATAATATATGTATGTATGCACTTTTATTATTTTTTT	7.24
TTATATGTTTTGTGTACACAATTTATTAAATTAATA [CACACA_site5645]	8.03
TACATATTGCACAAATAAAAAAGAACAAAAAAAAAA [CACACA_negctrl_site1200]	10.9
CTGTACACTTAAACGGTGCAAAAAGAAAAAAAAGAA	10.6
AATTTTTTATATGTCACACATTTGTTATTATTATTA [CACACA_site4197]	6.51
TATTTTTATTATATGGTGCATATATACATACATATA	9.96
CATTATGTTGTAAATGCACACATACATATACACAGT [CACACA_site8990]	9.81
TAATATATGTATTGCACACCTATAACCATTATTTCT [CACACA_site1498]	10.5
